Holding throughout (experiment): protein-binding microarray (PBM); PBM: ~300 nM protein, 6 mM HEPES pH 7.8, 80 mM KCl, 0.5 mM EDTA, 0.5 mM EGTA, 6% glycerol, 35 ng/ul poly-dIdC, 1% milk, 1 h, room temperature; Ap Aiptasia and Nv Nematostella (sea anemones) / Co Capsaspora / Aq Amphimedon (sponge) / Dm Drosophila / Hu human; RHD is the Rel homology domain; high values mean tight binding
What all share (conditions): dsDNA, one strand shown

One assay addresses T1, GST-Ap-NF-kB RHD (Exaiptasia pallida (Aiptasia), UniProt A0A913YAJ5 2-422).
T1 sequence: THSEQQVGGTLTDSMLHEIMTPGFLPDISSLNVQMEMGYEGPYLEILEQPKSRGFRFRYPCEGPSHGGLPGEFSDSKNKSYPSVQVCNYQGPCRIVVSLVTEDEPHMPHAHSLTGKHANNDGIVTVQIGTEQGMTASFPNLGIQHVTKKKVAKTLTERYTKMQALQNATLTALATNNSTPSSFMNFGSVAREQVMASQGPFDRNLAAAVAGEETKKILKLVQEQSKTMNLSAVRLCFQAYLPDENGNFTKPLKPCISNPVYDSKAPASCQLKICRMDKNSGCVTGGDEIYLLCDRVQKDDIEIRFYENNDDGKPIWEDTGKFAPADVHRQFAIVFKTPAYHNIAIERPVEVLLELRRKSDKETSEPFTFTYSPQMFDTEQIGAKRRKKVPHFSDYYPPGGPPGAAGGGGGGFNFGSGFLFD

Assay [1] addresses T2, GST-Nv-NF-kB (Cys allele) (Nematostella vectensis, UniProt E5G601 2-411).
T2 sequence: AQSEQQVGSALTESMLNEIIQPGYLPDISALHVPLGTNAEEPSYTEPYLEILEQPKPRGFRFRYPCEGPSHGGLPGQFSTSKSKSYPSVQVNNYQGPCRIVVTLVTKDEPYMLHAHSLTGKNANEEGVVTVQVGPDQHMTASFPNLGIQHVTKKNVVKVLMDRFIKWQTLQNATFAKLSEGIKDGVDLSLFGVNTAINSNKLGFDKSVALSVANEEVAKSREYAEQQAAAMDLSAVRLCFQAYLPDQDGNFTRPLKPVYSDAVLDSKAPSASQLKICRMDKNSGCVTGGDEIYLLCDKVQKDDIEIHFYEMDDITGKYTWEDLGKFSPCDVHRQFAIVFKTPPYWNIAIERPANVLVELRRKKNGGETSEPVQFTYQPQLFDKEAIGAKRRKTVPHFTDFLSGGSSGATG

A further assay concerns the target T3, GST-Co-NF-kB (Capsaspora owczarzaki, UniProt F1ARL5 200-546).
T3 sequence: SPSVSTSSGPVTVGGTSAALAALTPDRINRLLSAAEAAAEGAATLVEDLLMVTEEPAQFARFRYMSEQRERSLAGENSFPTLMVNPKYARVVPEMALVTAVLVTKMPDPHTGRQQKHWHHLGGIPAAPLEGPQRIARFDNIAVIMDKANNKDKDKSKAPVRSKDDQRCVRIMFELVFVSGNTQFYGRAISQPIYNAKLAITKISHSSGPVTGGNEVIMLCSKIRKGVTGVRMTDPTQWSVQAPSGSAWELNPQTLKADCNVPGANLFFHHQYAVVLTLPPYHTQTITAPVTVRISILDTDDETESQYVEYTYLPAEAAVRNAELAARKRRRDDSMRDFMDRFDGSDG

In a further assay the target is T4, GST-Dm-Relish (Drosophila melanogaster, UniProt Q94527 99-473).
T4 sequence: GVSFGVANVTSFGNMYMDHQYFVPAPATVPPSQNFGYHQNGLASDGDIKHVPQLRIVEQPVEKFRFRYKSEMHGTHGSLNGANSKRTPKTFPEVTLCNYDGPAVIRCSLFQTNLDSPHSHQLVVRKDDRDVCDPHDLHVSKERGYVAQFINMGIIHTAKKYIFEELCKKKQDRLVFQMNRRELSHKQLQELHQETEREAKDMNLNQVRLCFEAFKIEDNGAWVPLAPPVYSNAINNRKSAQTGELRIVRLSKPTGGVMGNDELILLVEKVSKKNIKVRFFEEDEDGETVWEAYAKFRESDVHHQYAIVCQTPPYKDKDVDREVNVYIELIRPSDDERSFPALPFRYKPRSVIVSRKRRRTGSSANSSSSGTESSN

A further assay addresses T5, GST-Aq-NF-kB (Amphimedon queenslandica, UniProt A9Y5G7 2-389).
T5 sequence: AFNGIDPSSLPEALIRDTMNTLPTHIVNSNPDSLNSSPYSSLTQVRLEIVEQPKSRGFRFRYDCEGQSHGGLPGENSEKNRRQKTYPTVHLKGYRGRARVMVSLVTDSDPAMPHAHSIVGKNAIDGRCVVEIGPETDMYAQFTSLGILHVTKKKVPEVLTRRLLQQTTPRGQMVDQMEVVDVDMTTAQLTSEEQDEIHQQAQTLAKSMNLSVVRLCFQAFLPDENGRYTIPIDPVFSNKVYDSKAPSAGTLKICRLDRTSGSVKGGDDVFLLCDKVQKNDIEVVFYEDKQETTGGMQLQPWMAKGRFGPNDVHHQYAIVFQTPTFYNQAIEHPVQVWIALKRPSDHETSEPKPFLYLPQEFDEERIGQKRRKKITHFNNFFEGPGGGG

With “CCGATTAACATCAAAGGAATCCCTGATGTTAATCGGGTCTTGATTCGCTTGACGCTGCTG”, the binding signal with GST-Ap-NF-kB RHD is 3.02 z-score; in assay [1], 2.14 z-score; with GST-Co-NF-kB it was 1.06 z-score; in the assay with GST-Dm-Relish, 7.59 z-score; with GST-Aq-NF-kB it was 2.92 z-score.
The corresponding values for “CCGATTAACATCACCAAAATCCCTGATGTTAATCGGGTCTTGATTCGCTTGACGCTGCTG” are 3.22 z-score, 2.45 z-score, 1.36 z-score, 5.42 z-score and 2.86 z-score.
The matching figures for “CCGATTAACATCAAAAATCCCGATGATGTTAATCGGGTCTTGATTCGCTTGACGCTGCTG”: 3.79 z-score, 3.94 z-score, 1.91 z-score, 6.2 z-score and 4.05 z-score.
The matching figures for “CCGATTAACATCAGGGAATATTATGATGTTAATCGGGTCTTGATTCGCTTGACGCTGCTG”: 5.06 z-score, 5.86 z-score, 3.81 z-score, 3 z-score and 5.75 z-score.
Turning to “CCGATTAACATCAAGGCATTCCCTGATGTTAATCGGGTCTTGATTCGCTTGACGCTGCTG”, the binding signal with GST-Ap-NF-kB RHD amounted to 1.97 z-score; in assay [1], 2.56 z-score; with GST-Co-NF-kB, 1.94 z-score; with GST-Dm-Relish, 2.53 z-score; in the assay with GST-Aq-NF-kB it was 3.27 z-score.
On to “CCGATTAACATCAGGGGAGGAAATGATGTTAATCGGGTCTTGATTCGCTTGACGCTGCTG”, for which the binding signal with GST-Ap-NF-kB RHD was determined as 3.45 z-score; in assay [1], 4.2 z-score; with GST-Co-NF-kB, 7.38 z-score; in the assay with GST-Dm-Relish it was 1.91 z-score; with GST-Aq-NF-kB, 3.51 z-score.
As for “CCGATTAACATCAGGGAATTACATGATGTTAATCGGGTCTTGATTCGCTTGACGCTGCTG”, the binding signal with GST-Ap-NF-kB RHD worked out at 4.01 z-score; in assay [1], 5.15 z-score; with GST-Co-NF-kB, 4.3 z-score; with GST-Dm-Relish, 8.99 z-score; with GST-Aq-NF-kB it was 4.92 z-score.
The matching figures for “CCGATTAACATCAGAAGTTCCCATGATGTTAATCGGGTCTTGATTCGCTTGACGCTGCTG”: 2.2 z-score, 2.3 z-score, 2.44 z-score, 3.27 z-score and 2.82 z-score.
The matching figures for “CCGATTAACATCAGGGAAAAAACTGATGTTAATCGGGTCTTGATTCGCTTGACGCTGCTG”: 2.85 z-score, 4.45 z-score, 5.17 z-score, 5.49 z-score and 5.31 z-score.
The corresponding values for “CCGATTAACATCAGGGAACTACATGATGTTAATCGGGTCTTGATTCGCTTGACGCTGCTG” are 1.52 z-score, 1.1 z-score, 1.62 z-score, 8.31 z-score and 2.44 z-score.
For “CCGATTAACATCACTAAAATCCCTGATGTTAATCGGGTCTTGATTCGCTTGACGCTGCTG”, the binding signal in the assay with GST-Ap-NF-kB RHD came to 3.37 z-score; in assay [1] it was 3.38 z-score; with GST-Co-NF-kB it was 1.18 z-score; with GST-Dm-Relish, 5.48 z-score; in the assay with GST-Aq-NF-kB, 3.65 z-score.
The matching figures for “CCGATTAACATCAGGGGGGTACATGATGTTAATCGGGTCTTGATTCGCTTGACGCTGCTG”: 5.31 z-score, 2.52 z-score, 5.22 z-score, 4.13 z-score and 3.31 z-score.
The matching figures for “CCGATTAACATCAGGGGGATCACTGATGTTAATCGGGTCTTGATTCGCTTGACGCTGCTG”: 5.55 z-score, 4.61 z-score, 5.17 z-score, 9.4 z-score and 5.38 z-score.
The matching figures for “CCGATTAACATCAGACCTTCCCCTGATGTTAATCGGGTCTTGATTCGCTTGACGCTGCTG”: 4.8 z-score, 4.93 z-score, 4.12 z-score, 4.54 z-score and 5.13 z-score.
Turning to “CCGATTAACATCACAACACCCCCTGATGTTAATCGGGTCTTGATTCGCTTGACGCTGCTG”, the binding signal with GST-Ap-NF-kB RHD is 5.03 z-score; in assay [1], 3.99 z-score; in the assay with GST-Co-NF-kB, 3.14 z-score; with GST-Dm-Relish, 4.4 z-score; with GST-Aq-NF-kB, 4.65 z-score.
“CCGATTAACATCAGGGAATTATATGATGTTAATCGGGTCTTGATTCGCTTGACGCTGCTG”: the binding signal with GST-Ap-NF-kB RHD came to 4.16 z-score; in assay [1], 6.68 z-score; in the assay with GST-Co-NF-kB, 4.16 z-score; with GST-Dm-Relish, 3.26 z-score; with GST-Aq-NF-kB it was 6.69 z-score.
With “CCGATTAACATCAGGGAAATATATGATGTTAATCGGGTCTTGATTCGCTTGACGCTGCTG”, the binding signal with GST-Ap-NF-kB RHD was 3.7 z-score; in assay [1], 5.66 z-score; with GST-Co-NF-kB, 5.34 z-score; with GST-Dm-Relish it was 1.94 z-score; with GST-Aq-NF-kB, 6.09 z-score.
The corresponding values for “CCGATTAACATCAGGGAAAGTAATGATGTTAATCGGGTCTTGATTCGCTTGACGCTGCTG” are 3.01 z-score, 4.93 z-score, 3.38 z-score, 2.08 z-score and 4.25 z-score.
The corresponding values for “CCGATTAACATCAACCACCCCCCTGATGTTAATCGGGTCTTGATTCGCTTGACGCTGCTG” are 3.74 z-score, 2.31 z-score, 4.22 z-score, 4.6 z-score and 3.9 z-score.
The matching figures for “CCGATTAACATCACGGGAAACTCTGATGTTAATCGGGTCTTGATTCGCTTGACGCTGCTG”: 3.67 z-score, 4.12 z-score, 4.3 z-score, 1.55 z-score and 4.35 z-score.
Take “CCGATTAACATCACCCAGGGAAATGATGTTAATCGGGTCTTGATTCGCTTGACGCTGCTG”: the binding signal in the assay with GST-Ap-NF-kB RHD amounted to 1.54 z-score; in assay [1], 2.66 z-score; in the assay with GST-Co-NF-kB it was 2.73 z-score; with GST-Dm-Relish, 1.46 z-score; with GST-Aq-NF-kB, 2.69 z-score.
The corresponding values for “CCGATTAACATCAGGGGGTAACCTGATGTTAATCGGGTCTTGATTCGCTTGACGCTGCTG” are 6.07 z-score, 3.41 z-score, 5.91 z-score, 3.94 z-score and 5.48 z-score.
Turning to “CCGATTAACATCATAATTCCCAATGATGTTAATCGGGTCTTGATTCGCTTGACGCTGCTG”, the binding signal with GST-Ap-NF-kB RHD amounted to 1.92 z-score; in assay [1], 3.54 z-score; with GST-Co-NF-kB, 2.94 z-score; with GST-Dm-Relish it was 2.22 z-score; with GST-Aq-NF-kB, 2.84 z-score.
As for “CCGATTAACATCAGGGGAAGGACTGATGTTAATCGGGTCTTGATTCGCTTGACGCTGCTG”, the binding signal came out at 4.32 z-score with GST-Ap-NF-kB RHD; 4.53 z-score in assay [1]; 4.12 z-score with GST-Co-NF-kB; 8.23 z-score with GST-Dm-Relish; 5.22 z-score in the assay with GST-Aq-NF-kB.
For the sequence “CCGATTAACATCAGGGGACTATATGATGTTAATCGGGTCTTGATTCGCTTGACGCTGCTG”, the binding signal came to 5.4 z-score in the assay with GST-Ap-NF-kB RHD; 4.97 z-score in assay [1]; 2.59 z-score with GST-Co-NF-kB; 2.85 z-score in the assay with GST-Dm-Relish; 4.61 z-score with GST-Aq-NF-kB.
